Sampled rows, rich in hits. Any-hit rate of the full collection: about 1.4%.
EPAC2 antagonist = qHTS for Antagonist of cAMP-regulated guanine nucleotide exchange factor 2 (EPAC2): primary screen. Rap guanine nucleotide exchange factor 4 (Homo sapiens), Q8WZA2. EPAC2 GEF exchange of Rap1B-BODIPY-GDP, fluorescence. Potency, µM (series often up to 114 µM), most hits filed as inhibitors. hit rate 0.18% among 360,000. AID 720708, 2013; also: nearly all actives have a fitted effect of over 45% in size
EPAC1 antag = qHTS for Antagonist of cAMP-regulated guanine nucleotide exchange factor 3 (EPAC1): primary screen. hit rate 0.14% among 360,000. EPAC1 GEF assay, Rap1b-BODIPY-GDP exchange fluorescence. AID 720709, 2013. Potency, µM (top dose mostly 115 µM), usual class: inhibitors; also: nearly all actives have a fitted effect of over 50% in size
EPAC1 ag = qHTS for Agonist of cAMP-regulated guanine nucleotide exchange factor 3 (EPAC1): primary screen; AID 720707, 2013; EPAC1 agonist qHTS, biochemical assay; response scale: 100% = response to 6.5 mM cAMP; Potency, µM (highest dose often 154 µM), actives largely listed as activators; hit rate 0.073% among 360,000; also: nearly all actives have a fitted effect of over 60% in size
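Nucleotide exchange assay: 100 nM EPAC1 with 250 nM Rap1B loaded with BODIPY-GDP and 50 uM GDP, room temperature. Fluorescence (480/540 nm) read every 5 min for 30 min; signal change normalized to 6.5 mM cAMP as full agonist.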
KCNH2 WT inh = qHTS for Inhibitors of KCHN2 3.1: Wildtype qHTS. Voltage-gated inwardly rectifying potassium channel KCNH2 (Homo sapiens), Q12809. U2OS, BacMam KCNH2, thallium flux FluxOr; hits give low values. activity change, % at 1.84 µM. hit rate 0.37% among 340,000. AID 720551, 2013;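 active = maximum activity change below -70%; inconclusive = maximum activity change between -70% and -50%; inactive = maximum activity change above -50%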
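U2OS cells were transduced with wild-type KCNH2 virus (2.03 x 10^8 / mL) for 4 h at room temperature, then cultured overnight at 37 C. Thallium flux was read with FluxOr dye. Rate constants were normalized to DMSO controls.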
KCNH2 3.1 block = qHTS for Inhibitors of KCHN2 3.1: Mutant qHTS. Potassium voltage-gated channel subfamily H member 2, brain isoform KCNH2 3.1 (human). U2OS KCNH2 3.1, thallium flux FluxOr; hits give low values. activity change, % (tested at about 1.8 µM). hit rate 0.95% among 340,000;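 active = maximum activity change below -70%; inconclusive = maximum activity change from -70% to -50%; inactive = maximum activity change above -50%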;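 also: thallium influx rate constant from kinetic fluorescence after stimulation buffer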
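FluxOr-based Tl+ influx in U2OS cells transduced with KCNH2 3.1 virus; rate constants normalized to DMSO controls.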
EPAC2 agonist = qHTS for Agonist of cAMP-regulated guanine nucleotide exchange factor 4 (EPAC2): primary screen. EPAC2 activation, biochemical qHTS; response scale: 100% = 6.5 mM cAMP response. AID 720711, 2013. hit rate 0.079% among 360,000. Rap guanine nucleotide exchange factor 4 (Homo sapiens), Q8WZA2. Potency, µM (doses to about 154 µM), hits mostly activators; also: nearly all actives have a fitted effect of over 50% in size
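qHTS, titration series. 100 nM EPAC2 / 250 nM Rap1B-BODIPY-GDP / 50 uM GDP; RT; ex 480/em 540 nm, 5-min reads to 30 min. Norm. to 6.5 mM cAMP = activation.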
Large screens that a line does not name were inactive. Unless noted, calls follow the shape of the dose curve; as a rule, active = well fitted curve in the direction sought with a large enough effect; inconclusive = small, poorly fitted or top-dose-only effect, or another doubt; inactive = no such curve, though single readings can be large; an effect the other way counts as inactive or inconclusive.

Cc1ccc(-n2c(C)cc(C(=O)COc3c(CO)cc(F)cc3CO)c2C)cc1C	none
COC(=O)Cc1c[nH]c2cccc(OCC(O)CN(Cc3ccc([N+](=O)[O-])cc3)C(C)(C)C)c12 (stereo not given)	none
COc1cc(Br)cc(C(=O)N2CCc3ccccc32)c1OC	EPAC2 antagonist 35.5µM
COC(=O)C[C@H]1CC[C@@H](NC(=O)Nc2c(C)noc2C)[C@@H](CO)O1	none (no result: KCNH2 WT inh, KCNH2 3.1 block)
Cc1cccc(NC(=O)c2cc3cc([N+](=O)[O-])ccc3s2)n1	none
CSCCC(C(=O)Nc1c(C)cccc1C)n1c(COc2ccc(C)cc2)nc2ccccc21 (stereo not given)	none (no result: KCNH2 WT inh, KCNH2 3.1 block)
Cc1ccc(CNC(=O)CC2(CC3=NS(=O)(=O)c4ccccc4N3)CCCC2)cc1	KCNH2 3.1 block -84.8
COc1ccc(C(c2c(O)nc[nH]c2=O)c2c(O)nc[nH]c2=O)cc1	none
CCC(=O)N(CCC(Cc1ccccc1)c1ccc2c(c1)OCO2)Cc1ccccc1F (stereo not given)	KCNH2 3.1 block -79
Cc1ccc(-n2cc(CN3CCNC(=O)CC3)c(-c3ccc(F)cc3)n2)cc1	none
O=C1/C(=C/c2ccccc2)CCc2ccc(Cl)nc21	EPAC1 antag inconclusive
C/C(=N/O)c1no[n+]([O-])c1/C(C)=N\O	none
Cc1ccc(-c2cc(C(=O)N3CCc4ccccc4C3)[nH]n2)cc1C	EPAC1 antag inconclusive
O=[N+]([O-])c1ccc(N2CCN(S(=O)(=O)c3ccccc3)CC2)cc1	KCNH2 WT inh -80, KCNH2 3.1 block -84
Cc1c(C(=O)N2CCN(CC(=O)Nc3ccccc3Cl)CC2)oc2ccc(Br)cc12	KCNH2 3.1 block -73.4
OCC1(Cc2ccc(Cl)cc2)CCN(Cc2ccccc2F)CC1	KCNH2 3.1 block inconclusive
COc1ccccc1NC(=O)CCSc1nc(C)cs1	none
COc1ccc(CCN(C)C(=O)CSc2ncnc3sccc23)cc1OC	none
Cc1csc(NC(C)c2nc3cc(Cl)c(Cl)cc3n2CCCO)n1 (stereo not given)	KCNH2 3.1 block -80
O=c1oc2cc(O)ccc2cc1-c1nc2ccccc2o1	EPAC1 ag 63.1µM, EPAC2 agonist inconclusive (no result: KCNH2 WT inh, KCNH2 3.1 block)
CCN(CC)c1nc(-c2ccccn2)nc(-c2ccccc2)c1C#N	none
O=C1C=C(c2ccccc2)C(c2ccccc2)C1 (stereo not given)	EPAC2 antagonist 35µM
Cn1c2ccccc2c2cc(/C=N/NC(=O)c3cc(O)ccc3O)ccc21	EPAC1 antag 56.2µM
Cc1ccc(CNC(=O)c2nnn(-c3cccc(C)c3)c2N)cc1	KCNH2 3.1 block -107.6
Cc1cccc(CN2C(=O)/C(=C\c3ccc(C(=O)NCCN4CCOCC4)cc3)Sc3ccccc32)c1	EPAC1 antag inconclusive, KCNH2 3.1 block -81.4
Cc1ccc(C(=O)N/C(=C\c2ccc(Cl)cc2)C(=O)NCCN2CCOCC2)cc1	KCNH2 WT inh -93, KCNH2 3.1 block inconclusive
CC(=O)CCC(=O)OCC(=O)c1ccc(C(F)(F)F)cc1	none
COCCNC(=O)C(c1ccccc1)N(C(=O)Cn1nnc2ccccc21)c1cccnc1 (stereo not given)	KCNH2 WT inh -197
CSc1nc2ccccc2n1Cc1c(Cl)cccc1Cl	KCNH2 3.1 block -186
COc1cccc2c1C(=O)c1c(O)c3c(c(O)c1C2=O)C[C@@](O)(C(C)=O)C[C@@H]3O[C@H]1C[C@H](N)[C@H](O)[C@H](C)O1	EPAC2 antagonist inconclusive
COc1ccc(NC(=O)C(c2cc3ccccc3o2)n2c(=O)c(-c3cc4ccccc4[nH]3)nc3ccccc32)cc1 (stereo not given)	none (no result: KCNH2 WT inh, KCNH2 3.1 block)
Fc1ccc2c(c1)Sc1ccc(Cl)cc1CC2N1CCN(CCC2OCCO2)CC1 (stereo not given)	KCNH2 3.1 block -95
COC(=O)c1c(C)c[nH]c1C	none
CCNC(=O)C1(C)CCCN(Cc2cccc(Oc3ccccc3)c2)C1 (stereo not given)	EPAC2 antagonist inconclusive (no result: KCNH2 WT inh, KCNH2 3.1 block)
Cc1ccc(Cn2nnnc2CN2CCC(c3nc4ccc(Cl)cc4[nH]3)CC2)cc1	EPAC1 antag inconclusive, KCNH2 3.1 block -88
COc1ccccc1-c1cnc2c(c1)C(=O)N([C@@H](C)CO)C[C@@H](C)[C@H](CN(C)C(=O)c1cccnc1)O2	none
O=C(COC(=O)c1cncc(Br)c1)NCC1CCCO1 (stereo not given)	none
Cn1c(CCN2CCCCC2)nc2cc(NC(=O)COc3ccccc3)ccc21	KCNH2 3.1 block -85.5
O=C(CN1CCN(C(=O)CNC(=O)c2ccc3c(c2)OCO3)CC1)Nc1ccccc1Cl	none
OCC1(Cc2ccc(Cl)cc2)CCN(CCCc2ccccc2)CC1	KCNH2 WT inh inconclusive, KCNH2 3.1 block -89
CC(C)(O)C#Cc1ccc(C(=O)NC2CCCCC2)s1	KCNH2 3.1 block -81
COc1ccc(C(=O)N/N=C/c2ccc(OC)c(CN3CCN(c4ccc(F)cc4)CC3)c2)cc1	KCNH2 WT inh -168, KCNH2 3.1 block -110
CCOc1ccc(NC(=O)CN2CCN(CC(=O)Nc3ccc(C(=O)OC)cc3)CC2)cc1	KCNH2 WT inh inconclusive, KCNH2 3.1 block -83.0
Cc1ccc(-n2cc(CN3CCC(O)(c4ccccn4)CC3)c(-c3ccc(F)cc3)n2)cc1	EPAC1 antag inconclusive, KCNH2 WT inh inconclusive, KCNH2 3.1 block -73
O=C(/C=C/[C@H]1O[C@@H](n2ccc(=O)[nH]c2=O)[C@H](O)[C@@H]1O)NCCCc1ccccc1	none (no result: KCNH2 WT inh, KCNH2 3.1 block)
CCOC(=O)CC/C(C)=N\N=C1\SC(CC(=O)O)C(=O)N1c1ccccc1 (stereo not given)	none
CCOC(=O)N1CCc2c(sc(NC(=O)CN3CCN(C)CC3)c2C(=O)Nc2ccccc2)C1	KCNH2 WT inh inconclusive, KCNH2 3.1 block -97
COc1ccc(/C=C(/NC(=O)c2ccc([N+](=O)[O-])cc2)C(=O)NCCCN(C)C)cc1	KCNH2 WT inh -84, KCNH2 3.1 block inconclusive
Cc1nc(-c2cccs2)sc1C(=O)O	KCNH2 WT inh -95.8

Bioassay records (PubChem)
